Source: the supplement of paper PMC9262897, “Low-cost anti-mycobacterial drug discovery using engineered E. coli” (Nature Communications, 2022)
Counter-ions that a name gives are not always drawn. ± gives the standard deviation of the averaged measurements.

Tested on: E. coli TESEC Mtb Alr
Assay: growth (OD600 after 10 h); higher = more growth (less inhibition)
Conditions: compound 0.1 mM
Procedure: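 TESEC Mtb Alr E. coli, or the Alr+ wild-type control, in 384-well plates with Prestwick library compounds at 0.1 mM and 1% DMSO, across arabinose induction levels of 1E3 to 1E7 nM. Growth is read as OD600 after 10 h at 37 °C in triplicate biological replicates.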

[1] = arabinose 1000 nM, raw OD600 reference: median of DMSO wells 0.294, cell-free background 0.041
[2] = arabinose 10000 nM, raw OD600 reference: median of DMSO wells 0.264, cell-free background 0.041
[3] = arabinose 100000 nM, raw OD600 reference: median of DMSO wells 0.201, cell-free background 0.041
[4] = arabinose 1000000 nM, raw OD600 reference: median of DMSO wells 0.193, cell-free background 0.041
[5] = arabinose 10000000 nM, raw OD600 reference: median of DMSO wells 0.146, cell-free background 0.041

| SMILES | growth [1] | growth [2] | growth [3] | growth [4] | growth [5] |
| --- | --- | --- | --- | --- | --- |
| CCCCNc1ccc(C(=O)OCCN(C)C)cc1 | 0.273 ± 0.006 | 0.255 ± 0.003 | 0.186 ± 0.0077 | 0.166 ± 0.0023 | 0.146 ± 0.0066 |
| Cc1cc(NS(=O)(=O)c2ccc(N)cc2)no1 [Sulfamethoxazole] | 0.271 ± 0.017 | 0.212 ± 0.011 | 0.228 ± 0.0092 | 0.126 ± 0.0035 | 0.139 ± 0.0076 |
| NS(=O)(=O)c1cc2c(cc1Cl)NC(CC1CCCC1)NS2(=O)=O (stereo not given) [Cyclopenthiazide] | 0.278 ± 0.0078 | 0.2543 ± 0.0017 | 0.273 ± 0.013 | 0.191 ± 0.0034 | 0.143 ± 0.0052 |
| CCN(CC)CCc1nc(-c2ccccc2)no1 [Oxalamine citrate salt] | 0.273 ± 0.021 | 0.27 ± 0.0036 | 0.187 ± 0.0043 | 0.187 ± 0.0094 | 0.135 ± 0.0019 |
| COC(=O)[C@H](c1ccccc1Cl)N1CCc2sccc2C1 [Clopidogrel] | 0.0873 ± 0.0047 | 0.0411 ± 0.0013 | 0.0991 ± 0.004 | 0.0439 ± 0.00078 | 0.0663 ± 0.00069 |
| Nc1nc(N)nc(-c2cc(Cl)ccc2Cl)n1 [Irsogladine maleate] | 0.298 ± 0.013 | 0.2393 ± 0.0018 | 0.207 ± 0.011 | 0.173 ± 0.0041 | 0.143 ± 0.0066 |
| OCCN1C[C@H](O)[C@@H](O)[C@H](O)[C@H]1CO [Miglitol] | 0.285 ± 0.0045 | 0.26 ± 0.0085 | 0.204 ± 0.02 | 0.184 ± 0.0057 | 0.145 ± 0.0034 |
| CC(C)(C)NCC(O)COc1cccc2c1CC(O)C(O)C2 (stereo not given) [Nadolol] | 0.303 ± 0.014 | 0.267 ± 0.0029 | 0.192 ± 0.025 | 0.2 ± 0.0078 | 0.137 ± 0.0026 |
